Sampled rows, rich in hits. Any-hit rate of the full collection: about 19%.
HT1080 IDH1KD tx = qHTS for induction of synthetic lethality in tumor cells producing 2HG: qHTS for the HT-1080-IDH1KD cell line. HT-1080 IDH1 knockdown viability, ATP luminescence, 48 h. Potency, µM (titrated, usually from 46.1 µM), inactives show at the top dose activity, negative = toxicity, usual class: cytotoxic. 360,000 tested, 2% active. AID 686971, 2013;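 also: potency is read from the fitted curve at half-maximal effect; 0% = DMSO wells and -100% = cell-free medium wells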
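Cytotoxicity counter-line: IDH1KD HT-1080, 48 h, CellTiter-Glo. Curves classed by r2, magnitude and activity.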
HT1080NT lethal = qHTS for induction of synthetic lethality in tumor cells producing 2HG: qHTS for the HT-1080-NT fibrosarcoma cell line; 360,000 tested, 1.6% active; HT-1080-NT fibrosarcoma viability, CellTiter-Glo ATP luminescence, 48 h; Potency, µM (top dose mostly 46.1 µM), without a hit: at the top dose activity, negative = less viability, actives largely listed as cytotoxic; AID 686970, 2013;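 also: NT is the 2HG producing partner of a matched IDH1 knockdown line; potency is read from the fitted curve at half-maximal effect; 0% = DMSO-treated cells and -100% = media-only wells without cells; nearly all actives have a fitted effect of over 55% in size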
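Toxicity toward the 2HG-producing NT line was scored as %Activity, normalised to DMSO and no-cell wells, from CellTiter-Glo luminescence after 48 hours' treatment.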
TDP1 cell noCPT = qHTS for Inhibitors of human tyrosyl-DNA phosphodiesterase 1 (TDP1): qHTS in cells in absence of CPT | DT40 Tdp1-/- hTDP1 cells, no CPT, ATP luminescence, 48 h | Potency, µM (titrated, usually from 46.2 µM), without a hit: top-dose activity change, negative = growth inhibition, usual class: inhibitors | 420,000 tested, 15% active | AID 686978, 2013; also: potency is read from the fitted curve at half-maximal effect; nearly all actives have a fitted effect of over 55% in size
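A cellular qHTS used chicken DT40 cells lacking endogenous Tdp1 but carrying stably transfected human TDP1. Compounds were applied without camptothecin, and cell growth kinetics were judged by ATP-dependent luminescence after ≥48 hr.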
ELG1 DNA repair = qHTS screen for small molecules that inhibit ELG1-dependent DNA repair in human embryonic kidney (HEK293T) cells expressing luciferase-tagged ELG1. Potency, µM (doses to about 46.1 µM), without a hit: at the highest dose activity change, negative = inhibition, hits mostly inhibitors. 330,000 tested, 2.3% active. HEK293T ELG1-luciferase reporter, luminescence, 16 h; DNA damage induced by 5-fluorouridine. AID 504467, 2011; also: potency is read from the fitted curve at half-maximal effect; nearly all actives have a fitted effect of over 55% in size
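Step one: seed 2,000 cells per well. Step two: pin-transfer compound or DMSO alongside 5-fluorouridine. Step three: incubate 16 hr, 37 °C, 5% CO2. Step four: add ONE-Glo, wait 30 min, read luminescence.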
IL1B secr inh = qHTS for Inhibitors of Inflammasome Signaling: IL-1-beta AlphaLISA Primary Screen | 360,000 tested, 4.7% active | activity change, % at 57.5 µM | THP-1 LPS/ATP IL-1B secretion, AlphaLISA, 16 h; active compounds read low; in the data active = activity change below about -50%; inconclusive = mostly about -30% to -49%
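Secreted IL-1B measured by AlphaLISA bead assay after 16 h compound exposure of THP-1 cells; compounds (final up to 57.5 uM) added 1 h before LPS (250 ng/mL) and ATP (1.25 mM) stimulation; lower signal means less secretion.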
TDP1 cell CPT = qHTS for Inhibitors of human tyrosyl-DNA phosphodiesterase 1 (TDP1): qHTS in cells in presence of CPT; 420,000 tested, 12% active; Potency, µM (titrated, usually from 46.2 µM), for the others: at the highest dose activity change, negative = growth inhibition, actives largely listed as inhibitors; chicken DT40 Tdp1-/-;hTDP1 cells + 20 nM CPT, ATP luminescence, 48 h; AID 686979, 2013; also: potency is read from the fitted curve at half-maximal effect; nearly all actives have a fitted effect of over 55% in size
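Chicken DT40 Tdp1-/- cells stably complemented with human TDP1 were seeded at 400 cells/well in medium containing 20 nM camptothecin, exposed to pin-transferred compounds, and grown at 37 °C for at least 48 hr. Viability was read as ATP luminescence.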
* hit, by the source's call; ? = inconclusive; nt = not tested or not shown; ! = not active in a repeat; [ ] = another dose, or the depositor's remark. Unless noted, calls follow the shape of the dose curve; as a rule, active = well fitted curve in the direction sought with a large enough effect; inconclusive = small, poorly fitted or top-dose-only effect, or another doubt; inactive = no such curve, though single readings can be large; an effect the other way counts as inactive or inconclusive. Unless noted, % is scaled to controls: 0 for no effect and ±100 for the full control effect.

SMILES	HT1080 IDH1KD tx	HT1080NT lethal	TDP1 cell noCPT	ELG1 DNA repair	IL1B secr inh	TDP1 cell CPT
CCN(CC)CCNCc1cc(Br)ccc1OCC(=O)NCc1ccccc1	-10.4%	-16.4%	1.4%	10.4%	-12.3	-1.7%
O=C(NC1CCCC1)C(c1cccs1)N(CC1CCCO1)C(=O)Cc1cccs1 (stereo not given)	3.6%	0.3%	20.6µM*	-5.2%	6.4	?
O=C1CC(c2ccco2)Cc2[nH]c(=O)c(C(=O)Nc3ccccc3)cc21 (stereo not given)	nt	nt	10µM*	nt	nt	?
C[n+]1c(-c2ccccc2)sc([S-])c1-c1ccccc1	-12.7%	-9.8%	9.2µM*	nt	6.5	23.1µM*
CN(C)CCCNc1cc(N2CCN(C)CC2)ncn1	nt	nt	0.3%	nt	nt	-1.4%
Cc1ccccc1CCNC(=O)C1CC(O)CN1C(=O)Nc1ccccc1 (stereo not given)	19.4%	19.5%	?	-1.7%	-1.2	-15.9%
Cc1cccnc1-c1cccc2c1OC(CNC(=O)C(=O)c1ccccc1)C2 (stereo not given)	nt	nt	-28.1%	nt	nt	?
CCOC(=O)N1CCN(Cc2nc3c(c(=O)n(C)c(=O)n3C)n2Cc2cccc3ccccc23)CC1	-1.5%	-9.6%	?	?	-4.2	23.1µM*
O=C(Cc1cccc(NC(=O)C2CCCN(C(=O)C3CCCC3)C2)c1)Nc1cccc(C(=O)N2CCOCC2)c1 (stereo not given)	6.3%	1.7%	-15.9%	nt	-17.8	3.0%
CS(=O)(=O)N1CCC2(CCCN(c3cccc(-c4ccccc4)c3)C2)CC1	nt	nt	-1.3%	nt	nt	4.7%
Cc1nc2ccccc2cc1C(=O)NCc1ccco1	-4.1%[9.24 µM]	8.8%	?	-17.2%	9.4	?
Cc1ccc(N2CCN(C3=NC(=O)/C(=C\c4cn[nH]c4-c4ccccc4)S3)CC2)cc1	-3.5%	-21.2%	20.6µM*	1.64µM*	?	?
O=C(C1CCCC1)N1CCN(S(=O)(=O)c2cccc(Cl)c2Cl)CC1	-0.2%	-7.4%	-21.5%	2.6%	-13.6	1.8%
CCOC(=O)C1(CCCc2ccccc2)CCN(C(=O)CN2C(=O)CSC2=O)CC1	-3.6%	-21.5%	?	11.6µM*	23.5	?
Cc1ccc(NC(=O)C(Cc2c[nH]c3ccccc23)NC(=O)OCC(C)C)cc1 (stereo not given)	nt	nt	23.1µM*	nt	nt	18.4µM*
COc1ccc2c(c1)OC/C(=C/c1ccc(O)c(O)c1)C2=O	nt	nt	2.59µM*	nt	nt	3.26µM*
Cc1ccc(C(=O)OCC(=O)Nc2c(C)n(C)n(-c3ccccc3)c2=O)cc1[N+](=O)[O-]	5.7%	2.8%	-14.7%	12.7%	-8.7	-15.3%
Cc1cccc(NC(=S)NC2CC3CCCC(C2)N3Cc2ccccc2)c1C (stereo not given)	-3.0%	6.8%	?	-0.2%	-27.8	16.4µM*
O=C(N/N=C/c1ccc(C(F)(F)F)cc1)c1ccc(O)cc1	?	-0.4%	?	?	?	?
CC(C)Sc1nc2sc3c(c2c(=O)n1-c1ccccc1)CCCC3	nt	nt	18.4µM*	nt	nt	?
Cc1ccc(S(=O)(=O)/N=C2\C=C(Nc3ccc(O)cc3)C(=O)c3ccccc32)cc1	23.1µM*	18.4µM*	2.91µM*	10.3µM*	-96.7*	2.06µM*
